Source: PubChem BioAssay (NCI)
Where “and” joins values, the source holds several entries; their conditions need not be identical. Identical values can stand only once. About 83,000 compounds went through this panel and 20% of them were active in at least one assay; those are over-represented in the sample as a whole.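 Cell lines were cultured in 96-well plates, exposed to a single compound concentration, and assessed for percent growth 48 hours later.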 Values without a mark were called inactive. Calls of active or inactive are those of the source. Rule for the calls: active = growth percent below 10; inactive = the rest.

Key:
HL-60(TB) leukemia = experiment: NCI-60 one-dose screen, 48 h (100 = growth as untreated, 0 = no growth, -100 = all killed); conditions: 10 µM unless noted
MDA-MB-468 breast = experiment: as above; conditions: 10 µM unless noted

SMILES	growth (HL-60(TB) leukemia)	growth (MDA-MB-468 breast)
COc1cc(C=O)ccc1OC(=O)c1cc(-c2ccc(C)cc2)n(-c2ccc(S(C)(=O)=O)cc2)n1	83.4%	
O=C(CSc1nnc(-c2ccc(-c3nc4ccccc4[nH]3)cc2)o1)Nc1ccccc1	53.5%	
CC1(C)CC[C@]2(C(=O)Nc3ccc(Br)cc3)CC[C@]3(C)C(=CCC4[C@@]5(C)C[C@@H](O)[C@H](O)[C@@](C)(CO)C5CC[C@]43C)C2C1 (stereo not given in full)	-13.2% (active)	
CC1=C(C(=O)c2ccccc2)C(c2cccc(Cl)c2Cl)n2c(nc3ccccc32)N1 (stereo not given)	36.1%	
CC1(C)C=Cc2c(ccc3c2[N+]([O-])=C2C3=C[C@@]34NC(=O)[C@]5(CCCN5C3=O)C[C@@H]4C2(C)C)O1		8.16% (active)
CCC1(CCSC#N)C(=O)NC(=O)NC1=O		107%
C[C@]12CCc3sc(Nc4ccc(O)cc4)nc3C1=CC[C@@H]1[C@@H]2CC[C@]2(C)C(=O)CC[C@@H]12		-36.9% (active)
C=CCc1ccc(OC(=O)Cc2ccccc2)c(OC)c1		100%
COC(=O)C1CCC(NC(=O)c2csc([C@@H](C[C@H](C(C)C)N(C)C(=O)[C@@H](NC(=O)[C@H]3CCCCN3C)C(C)C)OC(C)=O)n2)CC1 (stereo not given in full)		27.9%
CC(=O)N1N=C(c2ccccc2)CC1c1sc(N(CCCl)CCCl)nc1Cl (stereo not given)		92.6%
COc1ccc(Nc2ccc([N+](=O)[O-])cc2[N+](=O)[O-])cc1CN(CCCl)CCCl		10.1%
Cc1cc(C)c(C[N+](C)(C)C)c(C)c1C		16.1%
CCCCCCCCCCCCCCCC[N+](C)(C)Cc1ccccc1		-27.3% (active) and -40.6% (active)
CCOc1c(Cl)cc(CNC(C)C(O)c2ccccc2)cc1OC (stereo not given)		32.5%
COc1cc(NCCCN=C(N)N)c2ncccc2c1		-37.1% (active)
Cc1ccc(NC2=N[C@]34CC(=O)CC[C@]3(C)[C@H]3CC[C@]5(C)C(=O)CC[C@H]5[C@@H]3C[C@@H]4S2)c(C)c1		17%
Nc1c(F)cc(-c2nc3cc(F)ccc3[se]2)cc1F		-39.8% (active)
CCC(C)[C@H]1O[C@]2(C=C[C@@H]1C)C[C@@H]1C[C@@H](C/C=C(\C)[C@@H](OC3C[C@H](OC)C(O[C@H]4C[C@H](OC)[C@@H](O)[C@H](C)O4)[C@H](C)O3)[C@@H](C)/C=C/C=C3\CO[C@@H]4[C@H](O)C(C)=C[C@@H](C(=O)O1)[C@]34O)O2 (stereo not given in full)		-12.7% (active)
O=NN1CCCc2cccc(O)c21		67.7%
c1ccc2c(c1)O[As](O[As]1Oc3ccccc3O1)O2		10.7%
CNc1ccc(C(=O)CC(O)CCC(C)C2OC(=O)CC(O)CC(=O)CC(O)CC(O)CC(O)CC(O)CC3(O)CC(O)C(C(=O)OC)C(CC(O[C@@H]4O[C@H](C)[C@@H](O)[C@H](N)[C@@H]4O)/C=C/C=C/C=C/C=C/C=C/C=C/C=C/C2C)O3)cc1 (stereo not given in full)		36.5%
CC(C)CCC1C(=O)NC(=O)NC1=O		114%
O=C(N/N=C\c1ccc(N(CCCl)CCCl)cc1)c1cccc([N+](=O)[O-])c1		68.1%

SMILES	growth (HL-60(TB) leukemia)	growth (MDA-MB-468 breast)
CN(CCCCN(C)CCOS(C)(=O)=O)CCOS(C)(=O)=O		76.9%
Brc1ccc2c(c1)c(-c1nc(-c3c[nH]c4ncccc34)cs1)cn2CCN1CCCCC1		79.2%
CC(=O)OC1CCC2(C)C(CCC3C2CC(=O)C2(C)C3CC(Sc3ccc(N(CCCl)CCCl)cc3)C2C(C)=O)C1 (stereo not given)		86.6%
CC1(C)N=C(N)N=C(N)N1c1ccc(OCCCNC(=O)Nc2ccc(S(=O)(=O)F)cc2)c(Cl)c1		14.6%
NC(=Nc1ccccc1)N[N+](=O)[O-]		92.2%
CN1C(=O)C23CC4(C56CC78SSC(CO)(C(=O)N7C5Nc5ccccc56)N(C)C8=O)c5ccccc5NC4N2C(=O)C1(CO)SS3 (stereo not given)		-81.7% (active)
CC1(C)N=C(N)N=C(N)N1c1ccc(CCC(=O)Nc2cccc(S(=O)(=O)F)c2)cc1		28%
Cc1cc([N+](=O)[O-])c(Cl)cc1NS(=O)(=O)c1ccccc1		59.4%
CCCCCCCC[N+](C)(CCCCCCCC)CCCCCCCC		-90.1% (active)
CN[C@]1(c2ccccc2Cl)CCCC[C@H]1NCCCN1CCN(C)CC1		85.2%
O=P(Oc1ccc(Cl)cc1)(N1CC1)N1CC1		54.1%
N#C[Se]Cc1cc(-c2ccccc2)n(-c2ccc(S(N)(=O)=O)cc2)n1		-66.1% (active)
O=c1c2ccccc2nc(-c2ccccc2Cl)n1-c1nnc(C(F)(F)F)s1		19.7%
N/C(=N/N=C/c1ccncc1)N[N+](=O)[O-]		110%
COc1ccc(/C=C/c2cc(OC)c(OC)c(OC)c2)cc1NC(=O)/C=C/c1ccc(F)cc1		13.3%
O=C(N/N=C\c1ccc(N(CCCl)CCCl)cc1Cl)c1cccnc1		-69.6% (active)
COc1cc2c(O[C@@H]3OC[C@H](O)[C@H](O)[C@H]3O)c3c(c(-c4ccc5c(c4)OCO5)c2cc1OC)C(=O)OC3		59.3%
O=P1(N(CCCl)CCCl)NCCCO1 (stereo not given)		108%
CC(=O)O[C@H]1CC[C@]2(C)[C@H]3CC[C@]4(C)[C@@H](OC(C)=O)CC[C@H]4[C@@H]3[C@@H](C)[C@]2(O)C1		104%
O=C1C2C(C(=O)[N]1[Hg][c]1cccs1)C1(Cl)C(Cl)=C(Cl)C2(Cl)C1(Cl)Cl (stereo not given)		-83.7% (active)
CCC1([N+](=O)[O-])COP(=O)(NCc2cccnc2)OC1 (stereo not given)		104%
C=C(C)[C@@]12OC3(/C=C/C=C/CCCCC)O[C@@H]1[C@@H]1[C@@H]4O[C@]4(CO)[C@@H](O)[C@]4(O)C(=O)C(C)=C[C@H]4[C@@]1(O3)[C@H](C)[C@H]2OC(=O)c1ccccc1		56.5%
